Measurements taken from PubChem BioAssay (Tox21).
The source made the active and inactive calls. Unless noted, the call rests on the fitted dose curve; in most records, active means well fitted curve in the direction sought with a large enough effect in the repeat runs; inconclusive means weak or mixed curves; inactive means no such curve, though single readings can be large; an effect the other way counts as inactive or inconclusive.

What was measured:
[1] = qHTS assay for small molecules that induce genotoxicity in human embryonic kidney cells expressing luciferase-tagged ATAD5 (AID 651632); further: nearly all actives have a fitted effect of over 15% in size; further: potency means the concentration at half of the fitted maximal effect
In short: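 Reporter cells (HEK293T) express luciferase-tagged ATAD5, a protein that accumulates after DNA damage. Treat 16 hr at 37C/5% CO2, add Amplite, wait 30 min at RT, and read luminescence.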

[2] = qHTS assay for small molecule agonists of the p53 signaling pathway - cell viability (AID 651633; calls by dose curve; further: nearly all actives have a fitted effect of over 30% in size; further: potency means the concentration at half of the fitted maximal effect)
In short: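 p53RE-bla cells, seeded at 4,000 per well and rested 5 h at 37 C/5% CO2, received compounds in DMSO for 16 h at 37 C. CellTiter-Glo was then added, and luminescence was read after 30 min at room temperature to gauge cytotoxicity.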

[3] = qHTS assay for small molecules that induce genotoxicity in human embryonic kidney cells expressing luciferase-tagged ATAD5 - cell viability (AID 651634; calls by dose curve; further: nearly all actives have a fitted effect of over 25% in size)
In short: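 Seeding of 2,000 HEK293T ATAD5-luciferase cells per well preceded pin-tool compound transfer. Plates sat 15.5 hr at 37C under 5% CO2, then fluorescence was read after 30 min with CellTiter-Fluor.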

[4] = qHTS assay for small molecule disruptors of the mitochondrial membrane potential - cell viability (AID 720634; calls by dose curve;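 further: human HepG2 liver cancer cells; nearly all actives have a fitted effect of over 20% in size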)
In short: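 Measuring cytotoxicity alongside mitochondrial potential, the screen quantified ATP by luminescence in HepG2 cells after 1 hr compound incubation and a 30 min room-temperature CellTiter-Glo step.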

[5] = qHTS assay for small molecule disruptors of the mitochondrial membrane potential (AID 720635); further: potency means the concentration at half of the fitted maximal effect
In short: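 HepG2 cells (2,000/well) attached overnight at 37C, then took compound for 1 hr at 37C, 5% CO2. Mito-MPS dye was added for 30 min; fluorescence was read at 490/535 nm (monomers) and 540/590 nm (aggregates).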

[6] = qHTS assay to test for compound auto fluorescence at 535 nm (green) in HepG2 cells (AID 720675)
[7] = qHTS assay to test for compound auto fluorescence at 460 nm (blue) in HEK293 cells (AID 720678)
In short: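 Triamterene serves as the blue fluorophore standard. Compound signal at 405/460 nm is read in HEK293 wells (2,000 cells, 10% dialyzed FBS) after overnight treatment at 37C.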

[8] = qHTS assay to test for compound auto fluorescence at 590 nm (red) in HEK293 cells (AID 720679)
In short: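 We plated HEK293 cells in 10% dialyzed FBS medium, let them adhere for 4-5 hr, then added 23 nL compound. Overnight at 37C and 5% CO2 preceded fluorescence measurement at 540/590nm.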

[9] = qHTS assay to test for compound auto fluorescence at 535 nm (green) in HEK293 cells (AID 720680)
[10] = qHTS assay to test for compound auto fluorescence at 460 nm (blue) in HEK293 cell free culture (AID 720681)
In short: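 Test compounds were pinned into cell-free culture medium (DMEM with 10% FBS) and fluorescence was read directly at Ex/Em 405/460 nm. Signals were expressed as fluorescence equivalents of triamterene, with DMSO vehicle as control.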

[11] = qHTS assay to test for compound auto fluorescence at 535 nm (green) in HEK293 cell free culture (AID 720682)
In short: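 Using fluorescein as calibrant, autofluorescence was quantified at 485/535 nm in cell-free DMEM containing 10% FBS after pintool addition of compound or vehicle.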

[12] = qHTS assay to test for compound auto fluorescence at 590 nm (red) in HEK293 cell free culture (AID 720683)
In short: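 Tox21 10K library compounds were pinned into cell-free DMEM with 10% FBS and fluorescence was read at excitation 540 nm. Activity is expressed as Rose Bengal sodium equivalency.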

[13] = qHTS assay to test for compound auto fluorescence at 590 nm (red) in HepG2 cell free culture (AID 720684)
In short: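 Measured in medium alone (MEM containing 10% FBS) following pintool addition of compound; emission at 590 nm with 540 nm excitation, referenced to Rose Bengal sodium.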

[14] = qHTS assay to test for compound auto fluorescence at 460 nm (blue) in HepG2 cell free culture (AID 720685)
In short: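 Compound (23 nL) or DMSO pinned into cell-free MEM with 10% FBS; blue fluorescence read at 405/460 nm excitation/emission, expressed as auto-fluorescence equivalency to triamterene.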

[15] = qHTS assay to test for compound auto fluorescence at 535 nm (green) in HepG2 cell free culture (AID 720686)
[16] = qHTS assay to test for compound auto fluorescence at 460 nm (blue) in HepG2 cells (AID 720687)
In short: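 Cells (2,000/well in MEM with 10% FBS) attached overnight at 37 C, then were exposed to compound or DMSO for 1 hr at 37 C, 5% CO2. Fluorescence read at Ex/Em 405/460 nm, expressed as triamterene-equivalent signal.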

[17] = target: Glucocorticoid receptor (Homo sapiens) (UniProt P04150); test: qHTS assay to identify small molecule agonists of the glucocorticoid receptor (GR) signaling pathway (AID 720691; active means well fitted activation curve with a large enough effect in the signal ratio in the repeat runs, not every such curve was filed as active; inconclusive means weak or mixed curves, or effect the other way; inactive means no such curve, though single readings can be large or run the other way; the % refers to the signal ratio; further: potency means the concentration at half of the fitted maximal effect); conditions: GR-bla HeLa, beta-lactamase reporter ratio, 18 h; activation: at 62.4 µM (top of the series) unless noted
In short: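 Reporter read-out: fluorescence intensity following 2 h room-temperature LiveBLAzer B/G FRET substrate loading. Prior step: GR-bla HeLa cells held 4 h, then treated 18 h at 37 C.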

[18] = target: Glucocorticoid receptor (Homo sapiens) (UniProt P04150); test: qHTS assay to identify small molecule antagonists of the glucocorticoid receptor (GR) signaling pathway (AID 720692; active means well fitted inhibition curve with a large enough effect in the signal ratio in the repeat runs, not every such curve was filed as active; inconclusive means weak or mixed curves, or effect the other way; inactive means no such curve, though single readings can be large or run the other way; the % refers to the signal ratio; further: potency means the concentration at half of the fitted maximal effect)
In short: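 Dexamethasone (5 nM final) stimulated a stably integrated GRE-beta-lactamase reporter in HeLa cells during 18 h co-incubation with compounds; signal was quantified as fluorescence intensity of B/G FRET substrate after 2 h.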

[19] = qHTS assay for small molecule agonists of the p53 signaling pathway (AID 651631; calls by dose curve; further: nearly all actives have a fitted effect of over 15% in size; further: potency means the concentration at half of the fitted maximal effect)
In short: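 Stably transfected HCT-116 cells (beta-lactamase behind p53 response elements) get compounds after a 5 h settling period; 16 h later at 37 °C, FRET substrate is loaded and fluorescence read after 2 h.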

[20] = qHTS assay to test for compound auto fluorescence at 590 nm (red) in HepG2 cells (AID 720674)
In short: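 Compound auto-fluorescence is scored relative to Rose Bengal sodium, measured at 540/590 nm in live HepG2 cultures after 1 hr compound contact (37 C, 5% CO2).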
On the % scale 0 is the no-effect control and ±100 the full control effect.

Sequence of Glucocorticoid receptor (Homo sapiens) (P04150 whole entry, looked up): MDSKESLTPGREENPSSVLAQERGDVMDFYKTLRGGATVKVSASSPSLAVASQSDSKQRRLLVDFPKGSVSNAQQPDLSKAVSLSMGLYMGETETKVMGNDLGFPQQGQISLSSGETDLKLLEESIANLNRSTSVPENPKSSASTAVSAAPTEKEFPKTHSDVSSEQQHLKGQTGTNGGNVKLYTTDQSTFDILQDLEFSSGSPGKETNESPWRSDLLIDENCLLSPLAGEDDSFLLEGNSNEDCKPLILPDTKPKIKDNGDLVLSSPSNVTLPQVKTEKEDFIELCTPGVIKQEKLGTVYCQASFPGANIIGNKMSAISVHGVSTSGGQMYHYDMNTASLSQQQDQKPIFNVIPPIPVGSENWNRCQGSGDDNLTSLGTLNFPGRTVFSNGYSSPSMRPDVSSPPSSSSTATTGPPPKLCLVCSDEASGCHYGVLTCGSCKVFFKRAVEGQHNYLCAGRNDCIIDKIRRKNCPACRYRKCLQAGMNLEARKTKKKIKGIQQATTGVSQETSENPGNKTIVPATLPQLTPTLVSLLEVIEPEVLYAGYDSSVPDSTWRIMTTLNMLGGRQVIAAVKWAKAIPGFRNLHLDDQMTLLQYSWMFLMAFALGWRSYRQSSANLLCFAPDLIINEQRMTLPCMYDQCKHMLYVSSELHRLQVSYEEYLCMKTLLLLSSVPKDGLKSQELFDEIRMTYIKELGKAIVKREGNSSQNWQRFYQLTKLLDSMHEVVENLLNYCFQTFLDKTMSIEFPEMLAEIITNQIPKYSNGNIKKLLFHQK

COc1cc2nc(N(C)CCCNC(=O)C3CCCO3)nc(N)c2cc1OC (configuration not stated)
inactive: Potency [1] | Potency [2] | Potency [3] | Potency [4] | Potency [5] | fluorescence, % of fluorescein control [6] -0.0701% [at 18.6 µM] | fluorescence, % of triamterene [7] -0.108% [at 18.6 µM] | fluorescence, % of fluorescent control [8] -0.585% [at 18.6 µM] | fluorescence, % of fluorescein [9] -0.0302% [at 18.6 µM] | fluorescence, % of fluorescent control [10] -0.0154% [at 18.6 µM] | activity change [11] -0.131% [at 18.6 µM] | fluorescence, % of fluorescent control [12] -0.206% [at 18.6 µM] | fluorescence, % of Rose Bengal [13] -0.324% [at 18.6 µM] | fluorescence, % of fluorescent control [14] -0.0022% [at 18.6 µM] | fluorescence, % of fluorescein control [15] -0.0969% [at 18.6 µM] | fluorescence, % of fluorescent control [16] 0.136% [at 18.6 µM] | Potency [17] | Potency [18]

Cc1cc(N)c2cc(NC(=O)Nc3ccc4nc(C)cc(N)c4c3)ccc2n1
inactive: Potency [19] | Potency [4] | Potency [20] | Potency [6] | outcome [7] | outcome [9] | outcome [10] | outcome [11] | Potency [12] | Potency [13] | outcome [14] | Potency [15] | outcome [16]
active: Potency [5] 22.1 µM

O=C(OCCc1ccccc1)c1ccccc1
inactive: Potency [19] | Potency [2] | Potency [3] | Potency [4] | Potency [5] | Potency [20] | Potency [6] | outcome [7] | Potency [8] | outcome [9] | outcome [10] | outcome [11] | Potency [13] | outcome [14] | Potency [15] | outcome [16] | Potency [17]

C1CCCNCCC1
inactive: Potency [1] | Potency [2] | Potency [3] | Potency [4] | Potency [5] | Potency [6] | outcome [7] | Potency [8] | outcome [9] | outcome [10] | outcome [11] | Potency [12] | Potency [13] | outcome [14] | Potency [15] | outcome [16]

COCC(C)OC(C)=O (configuration not stated)
inactive: Potency [1] | Potency [2] | Potency [3] | Potency [4] | Potency [5] | Potency [20] | Potency [6] | outcome [7] | outcome [9] | outcome [10] | outcome [11] | Potency [13] | outcome [14] | outcome [16] | Potency [17] | Potency [18]

COc1ccc(-c2nc3ccc(C4=NNC(=O)CC4C)cc3[nH]2)cc1 (configuration not stated)
active: Potency [19] 11.9 µM
inactive: Potency [2] | Potency [4] | Potency [20] | Potency [6] | Potency [8] | outcome [10] | outcome [11] | Potency [13] | outcome [14] | Potency [15] | outcome [16] | Potency [17]

CCn1cc(C(=O)O)c(=O)c2cnc(N3CCNCC3)nc21
inactive: Potency [19] | Potency [2] | Potency [4] | Potency [5] | fluorescence, relative to Rose Bengal [20] 0.305% [at 18.6 µM] | fluorescence, % of fluorescein control [6] -0.0874% [at 18.6 µM] | fluorescence, % of triamterene [7] -0.0251% [at 18.6 µM] | fluorescence, % of fluorescent control [8] -0.324% [at 18.6 µM] | fluorescence, % of fluorescein [9] 0.0376% [at 18.6 µM] | fluorescence, % of fluorescent control [10] 6.27% [at 18.6 µM] | activity change [11] 0.0637% [at 18.6 µM] | fluorescence, % of fluorescent control [12] -0.371% [at 18.6 µM] | fluorescence, % of Rose Bengal [13] -0.185% [at 18.6 µM] | fluorescence, % of fluorescent control [14] 0.0041% [at 18.6 µM] | fluorescence, % of fluorescein control [15] 0.152% [at 18.6 µM] | fluorescence, % of fluorescent control [16] -0.128% [at 18.6 µM]

CCN(CC)CCNc1ccc(CNC=O)c2sc3ccc(OC)cc3c(=O)c12
inactive: Potency [2] | Potency [4] | Potency [20] | Potency [6] | outcome [7] | Potency [8] | outcome [9] | outcome [10] | outcome [11] | Potency [13] | outcome [14] | Potency [15] | outcome [16]
active: Potency [19] 6.86 µM | Potency [17] 49 µM [inconclusive]

C=CC(=O)OCCOc1ccccc1
inactive: Potency [3] | Potency [4] | Potency [20] | Potency [6] | outcome [7] | Potency [8] | outcome [9] | outcome [10] | outcome [11] | Potency [12] | Potency [13] | outcome [14] | Potency [15] | outcome [16] | Potency [17]
active: Potency [19] 68.5 µM | Potency [18] 21.9 µM

CN(Cc1ccc(C(C)(C)C)cc1)Cc1cccc2ccccc12
inactive: Potency [1] | Potency [3] | Potency [4] | Potency [5] | Potency [20] | Potency [6] | outcome [7] | Potency [8] | outcome [9] | outcome [10] | outcome [11] | Potency [12] | Potency [13] | outcome [14] | outcome [16] | Potency [17] | Potency [18]
active: Potency [2] 23.7 µM

COc1cc(C(=O)OCCCN2CCCN(CCCOC(=O)c3cc(OC)c(OC)c(OC)c3)CC2)cc(OC)c1OC
active: Potency [1] 8.41 µM
inactive: Potency [19] | Potency [3] | Potency [4] | Potency [20] | Potency [6] | outcome [7] | Potency [8] | outcome [9] | outcome [10] | outcome [11] | Potency [12] | Potency [13] | outcome [14] | Potency [15] | outcome [16] | Potency [17] | Potency [18]

CC(=O)[O][Al]
inactive: Potency [19] | Potency [2] | Potency [3] | Potency [4] | Potency [20] | Potency [6] | outcome [7] | Potency [8] | outcome [9] | outcome [10] | outcome [11] | Potency [12] | Potency [13] | outcome [14] | Potency [15] | outcome [16]

CCCn1cnc2c1c(=O)n(CCCCC(C)=O)c(=O)n2C
inactive: Potency [19] | Potency [2] | Potency [3] | Potency [4] | Potency [5] | Potency [20] | Potency [6] | Potency [8] | outcome [9] | outcome [10] | outcome [11] | Potency [12] | Potency [13] | outcome [14] | Potency [15] | outcome [16] | Potency [17] | Potency [18]
